From ChEMBL document CHEMBL3988442, “University of Dundee, Small-Polar-MMV Screening Library” (2021)
Out of some 53,000 compounds screened, about 900 (1.7%) showed an effect of 50% or more. The sample holds strong results, similar compounds and a random draw of the others, so the mix is not that of the screen.

Test system: Mycobacterium tuberculosis
Experiment: Cornell - Phenotypic assay to identify agents that inhibit growth of Mycobacterium tuberculosis
Format: functional
Set-up: scale not given: direction of the effect not stated beside the values
Conditions: 10 mM as filed; unlikely as a test dose

Structure (SMILES)	Percent Effect
COc1cccc(C(=O)Oc2cc(=O)n3cccc(C)c3n2)c1	35.2%
CCCc1nc(C)c(C(=O)NCCN2CCN(CC)CC2)s1	13.14%
CCNC(=O)c1ccoc1CN1c2ccccc2CC1C (configuration not stated)	70.88%
COCc1nc(CNc2cc(C)nc(N3CCCCC3)n2)no1	-11.46%
CN(C)C(=O)[C@@H]1CCO[C@@H]2CCN(Cc3ccc4c(c3)OCO4)C[C@@H]21.O=C(O)C(F)(F)F	-46.82%
CN1CCOC(c2cncc(CCC(=O)N(C)C)n2)C1 (configuration not stated)	-44.27%
Cc1cc(-c2cnc(NCc3ccncc3)nc2C(C)C)on1	71.23%
Cn1c(=O)c2c(c3ccccc31)OC(C)(C)CC2	17.08%
Cc1nnc(C2CCN(C(=O)c3ccc(-n4cccc4)cc3)CC2)s1	34.12%
CCS(=O)(=O)N1CCc2ccc(NC(=O)Nc3cccc(C)c3)cc21	35.62%
Cc1cc(CC(=O)NC2CCCN(Cc3ccccc3)C2=O)n[nH]1 (configuration not stated)	-5.186%
COCCN1CCC2(CCN(Cc3ccc(OC)cc3)CC2)C1=O.O=C(O)C(F)(F)F	-13.5%
CC(C)CN1Cc2c(C(=O)N(C)C)ncn2-c2ccccc2S1(=O)=O	-10.19%
COc1cccc(C(=O)NS(=O)(=O)c2cc(Cl)sc2Cl)c1OC(F)F	16.97%
COc1cc(CN2CC(=O)N(c3ccc(C)cc3)CC2C)cc(OC)c1 (configuration not stated)	47.02%
Cc1nn(C)c(C)c1NC(=O)CN1CCOC(CN(C)C)C1 (configuration not stated)	13.8%
CC(NC(=O)NCc1ccccc1)(C(=O)O)c1ccco1 (configuration not stated)	-57.05%
O=C(Cc1cccs1)N1CC[C@H]2[C@@H]1CCC(=O)N2c1cccnc1.O=C(O)C(F)(F)F	4.016%
N#Cc1cccnc1OC1CCN(C(=O)c2cc(C3CC3)on2)CC1	39.39%
CN1CCC(NC(=O)Nc2ccc(Br)c(F)c2)C1=O (configuration not stated)	8.703%
CO[C@@H]1CCN(C(=O)c2cc(C)on2)C[C@@H]1Cc1ccccc1	-19.48%
COCCN1C(=O)[C@H]2CC[C@@H]1CN(Cc1nnc(C3CC3)o1)C2	-7.325%
COCc1nc2cc(NCc3ccncc3)ccc2o1	39.69%

Structure (SMILES)	Percent Effect
Cc1ccc(-c2nnc(CN3CCn4c(nnc4C4CC4)C3)o2)cc1	2.899%
O=C(Nc1c(F)cccc1F)N1CC(c2nc(C3CC3)no2)C1	10.47%
O=C(O)C(F)(F)F.O=C(O)C(F)(F)F.OCCN1CC2(CCN(CC3CC3)CC2)c2ccccc21	53.69%
CCCc1nnc(N2CC[C@@](O)(C3CCOCC3)[C@H](C)C2)s1	-20.29%
CC(C)Nc1ncnc2c1CCN(C(=O)c1ccncc1F)CC2.O=C(O)C(F)(F)F	-9.598%
Clc1ccc(N2CCN(CCCN3CCCCC3)CC2)nc1	25.77%
CC(C)c1sc(Br)nc1C(=O)NCc1cccnc1	16.15%
COc1c(CNC2CCOc3ccccc32)c(C)nn1C (configuration not stated)	23.56%
N#Cc1ncn(CCC(=O)Nc2cccc(Cl)c2)n1	68.3%
O=C1NC2(CCc3ccccc31)CCN(C(=O)c1ccncc1)C2 (configuration not stated)	9.772%
Cc1oc(C)c(C(=O)NS(=O)(=O)c2ccc3c(c2)OCCO3)c1Br	6.395%
Cc1cc(CN2CC[C@H]3C[C@@H](c4nc(C5CC5)cs4)O[C@@H]3C2)no1	0.1287%
Cc1c(CN2CCc3nc4sccc4c(=O)n3CC2)cnn1C.Cl	51.95%
CCc1cc(N(C)Cc2ccncn2)n2nc(C)c(C)c2n1	59.71%
CN(C)c1ccc(C(=O)N2CCCC2c2cnn(C)c2)cn1 (configuration not stated)	5.002%
Cc1ccc(C2CSCCN2C(=O)c2cccs2)o1 (configuration not stated)	-1.514%
COCC(=O)NCCc1nc2cc(-c3ccc(OC)cc3)ncn2n1	48.11%
Cn1ccnc1-c1ccc(NC[C@H]2CCc3ccccc3O2)nn1	35.04%
CCOc1cc(C(=O)N2CCCC(c3noc(C)n3)C2)ccc1OC (configuration not stated)	13.87%
CC(C)(C)n1ncc2c(=O)[nH]c(N3CCN(CC(F)F)CC3)nc21	62.42%
O=C(NCCN1CCNC1=O)c1cc(-c2ccc(O)cc2)n[nH]1	15.58%
CC(C)Oc1cccc(-c2nc3c([nH]2)CCCNC3=O)c1	-4.933%
CCn1cnnc1CNC(=O)c1cc(Cl)ccc1I	10.82%

Structure (SMILES)	Percent Effect
COc1ccnc(N2CCc3ccc(OC(F)F)cc3C2)n1	105.8%
O=C(Nc1ccccc1OCCc1ccccn1)NC1CCOCC1	-20.67%
CN(C)C(=O)c1cnc2n1CCN(Cc1ccsc1)C2.O=C(O)C(F)(F)F	1.254%
O=C(CNc1ccc(OC2CCOC2)cc1)NCc1ccco1 (configuration not stated)	37.67%
Cc1cccc(NC(C)C(=O)Nc2nccs2)c1 (configuration not stated)	6.251%
CC(C)c1nccc(C2CC(=O)Nc3n[nH]c(C4CCC4)c32)n1 (configuration not stated)	28.48%
O=C(O)C(F)(F)F.O=C1Nc2ccccc2C12CCN(Cc1nccs1)CC2	-8.416%
COc1ccc(S(=O)(=O)N2CCCC3(CCCN3S(C)(=O)=O)C2)cc1 (configuration not stated)	103.2%
COc1cc2ncn(Cc3ncc[nH]3)c(=O)c2cc1OC	6.69%
Cc1cc(NC(=O)NCc2ccncc2)ccc1OC(C)C	88.24%
Nc1nccc(C2CN(Cc3ccc(-c4ccccc4C(=O)O)o3)C2)n1	40.18%
CNC(=O)c1sc2ccccc2c1C1CCN(c2cc(C)nc(C)n2)C1 (configuration not stated)	-31.24%
CN1CCOC(CNC(=O)C2(c3cccc(C(F)(F)F)c3)CCCC2)C1 (configuration not stated)	17.35%
Cc1nn(C)c(C)c1CNC1CCOc2ccccc21 (configuration not stated)	106.6%
Cc1ccc(NC(=O)CNc2cccc3c2CCCC3)c(Br)c1	51.04%
CC(C)c1nc(C2CCCN2CCc2ccncc2)no1 (configuration not stated)	-12.21%
c1ccc(COc2ccccc2NC2CCOCC2)nc1	50.88%
CCC(C)Oc1ccc(CNCCNC(C)=O)cc1OC (configuration not stated)	-42.04%
CS(=O)(=O)CCn1ccc(NC(=O)Cc2ccccc2F)n1	11.43%
Cc1nc[nH]c1CN1CCCC12CCN(c1nc3ccccc3s1)CC2	-4.142%
CCc1cccc(NC(=O)CNc2ccccc2OCCC(=O)OC)c1	45.3%
